In PubChem BioAssay (Tox21):
Records with an inconclusive call do not appear. Entries that show only a call come without a potency. Activity calls are given as the source filed them. Calls come from the whole dose curve; as a rule, active = well fitted cell-killing curve with a large enough effect in the repeat runs; inconclusive = weak or mixed curves, or effect the other way; inactive = flat fitted curve, though single readings scatter.

How the values were obtained:
[1] = cAMP Responsive Elements (CRE) small molecule antagonists, cell-based qHTS assay: qHTS cell viability counter screen (AID 2060913); note: nearly all actives have a fitted effect of over 40% in size
In short: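 CRE-bla HEK293T cells (2,000/well, 18 h) given compound plus NKH477 0.25 uM final for 3 h at 37C; viability counter-screen by CellTiter-Glo luminescence in same wells after 30 min.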

[2] = cAMP Responsive Elements (CRE) small molecule agonists, cell-based qHTS assay: qHTS cell viability counter screen (AID 2060914);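 note: viability read after 3 h of compound exposure; nearly all actives have a fitted effect of over 50% in size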
In short: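 Cytotoxicity counter screen multiplexed with the CRE-bla reporter assay in HEK 293T cells: 3 h compound exposure at 37 °C, followed by CellTiter-Glo luminescence measured in the same wells.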

| Compound | Potency [1] | Potency [2] |
| --- | --- | --- |
| O=C(O)c1cc(-c2ccc(F)cc2F)ccc1O | inactive | inactive |
| CN(C)CCCN1c2ccccc2Sc2ccc(C(F)(F)F)cc21 | inactive | inactive |
| c1ccc(CNc2ncnc3nc[nH]c23)cc1 | inactive | inactive |
